Measurements reported in the supplement of paper PMC11732987, “Enantioselective OTUD7B fragment discovery through chemoproteomics screening and high-throughput optimisation” (Communications Chemistry, 2025).

Experiments:
Experiment in all cases: log2 ratio of Biotin-Ahx-Ub-VS probe labelling (fragment/DMSO); higher = less target engagement (more negative = stronger competition), active = hit call of the paper (q ≤ 0.05, log2 ratio ≤ -1)
Conditions in all cases: compound concentration: 200 uM; treatment time: 3 h
OTUD6B = target: T1, OTUD6B (UniProt Q8N6M0)
T1 sequence (whole entry): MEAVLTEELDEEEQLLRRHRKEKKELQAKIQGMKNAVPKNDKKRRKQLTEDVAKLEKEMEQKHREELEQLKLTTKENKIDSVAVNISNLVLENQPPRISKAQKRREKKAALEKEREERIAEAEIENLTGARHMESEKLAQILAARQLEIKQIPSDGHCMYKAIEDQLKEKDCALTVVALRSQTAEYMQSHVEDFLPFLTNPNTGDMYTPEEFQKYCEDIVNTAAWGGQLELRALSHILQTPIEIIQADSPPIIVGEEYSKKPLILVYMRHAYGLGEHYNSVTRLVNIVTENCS
Method in brief: (§1)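 Lysate from HEK293T cells, 495 µg per sample in Tris/CHAPS/IGEPAL buffer with protease inhibitors, was treated for 3 h in triplicate with fragment at 200 µM or vehicle. Biotin-Ahx-Ub-VS was next added at 0.5 µM final for 1 h. The labelled DUBs were enriched with NeutrAvidin, digested with LysC and trypsin, and run by diaPASEF LC-MS/MS, with values given as average log2 fragment/vehicle ratios by unpaired t-test on global-median-normalised Spectronaut quantities of proteins with ≥2 unique peptides.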

OTUD7B = target: T2, OTUD7B (UniProt Q6GQQ9)
T2 sequence (whole entry): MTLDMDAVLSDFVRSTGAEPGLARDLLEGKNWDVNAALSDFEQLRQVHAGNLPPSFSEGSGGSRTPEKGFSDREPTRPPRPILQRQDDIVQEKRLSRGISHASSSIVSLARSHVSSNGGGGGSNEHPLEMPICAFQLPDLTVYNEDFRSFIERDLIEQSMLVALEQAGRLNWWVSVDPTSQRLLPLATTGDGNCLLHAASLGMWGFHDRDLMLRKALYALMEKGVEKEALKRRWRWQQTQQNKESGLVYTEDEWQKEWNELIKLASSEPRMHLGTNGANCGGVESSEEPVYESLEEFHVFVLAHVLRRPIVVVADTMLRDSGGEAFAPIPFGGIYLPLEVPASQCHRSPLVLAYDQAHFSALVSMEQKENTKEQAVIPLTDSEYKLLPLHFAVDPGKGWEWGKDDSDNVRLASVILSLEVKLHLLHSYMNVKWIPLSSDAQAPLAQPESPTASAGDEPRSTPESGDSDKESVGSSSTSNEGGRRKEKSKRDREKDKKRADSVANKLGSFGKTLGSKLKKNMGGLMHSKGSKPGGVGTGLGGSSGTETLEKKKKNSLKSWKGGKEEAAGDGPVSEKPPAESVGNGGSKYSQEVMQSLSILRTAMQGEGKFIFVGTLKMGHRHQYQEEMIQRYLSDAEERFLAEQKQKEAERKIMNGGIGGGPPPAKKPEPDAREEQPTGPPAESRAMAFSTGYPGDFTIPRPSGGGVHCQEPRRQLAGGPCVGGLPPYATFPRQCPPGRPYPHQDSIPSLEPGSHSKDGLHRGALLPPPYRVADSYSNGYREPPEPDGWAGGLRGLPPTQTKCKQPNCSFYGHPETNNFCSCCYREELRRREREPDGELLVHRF
Method in brief: as §1

PRPF8 = PRPF8 (UniProt Q6P2Q9)
Method in brief: as §1

PSMD7 = target: T3, PSMD7 (UniProt P51665)
T3 sequence (whole entry): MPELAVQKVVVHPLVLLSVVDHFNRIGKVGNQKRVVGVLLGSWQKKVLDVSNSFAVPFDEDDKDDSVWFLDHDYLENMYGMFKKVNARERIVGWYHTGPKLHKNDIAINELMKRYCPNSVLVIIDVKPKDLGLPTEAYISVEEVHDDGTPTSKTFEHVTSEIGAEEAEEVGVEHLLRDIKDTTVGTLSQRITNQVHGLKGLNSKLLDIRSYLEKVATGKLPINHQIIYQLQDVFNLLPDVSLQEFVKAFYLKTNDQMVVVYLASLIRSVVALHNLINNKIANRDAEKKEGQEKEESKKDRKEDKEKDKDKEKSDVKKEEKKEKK
Method in brief: as §1

UCHL1 = UCHL1 (UniProt P09936)
Chain of UCHL1 (P09936 whole entry, looked up): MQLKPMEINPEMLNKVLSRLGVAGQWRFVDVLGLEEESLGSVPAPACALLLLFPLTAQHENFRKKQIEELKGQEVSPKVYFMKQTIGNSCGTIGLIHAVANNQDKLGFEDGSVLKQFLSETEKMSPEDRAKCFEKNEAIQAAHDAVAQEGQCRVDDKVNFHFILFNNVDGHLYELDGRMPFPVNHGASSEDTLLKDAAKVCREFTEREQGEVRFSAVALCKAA
Method in brief: as §1

UCHL3 = target: T4, UCHL3 (UniProt P15374)
T4 sequence (whole entry): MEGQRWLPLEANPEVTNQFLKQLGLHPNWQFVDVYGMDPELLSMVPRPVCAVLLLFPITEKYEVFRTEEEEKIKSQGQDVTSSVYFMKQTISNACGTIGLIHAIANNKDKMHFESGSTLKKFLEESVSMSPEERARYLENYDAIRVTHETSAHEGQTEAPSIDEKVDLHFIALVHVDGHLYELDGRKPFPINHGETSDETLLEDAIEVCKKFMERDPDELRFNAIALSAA
Method in brief: as §1

UCHL5 = target: T5, UCHL5 (UniProt Q9Y5K5)
T5 sequence (whole entry): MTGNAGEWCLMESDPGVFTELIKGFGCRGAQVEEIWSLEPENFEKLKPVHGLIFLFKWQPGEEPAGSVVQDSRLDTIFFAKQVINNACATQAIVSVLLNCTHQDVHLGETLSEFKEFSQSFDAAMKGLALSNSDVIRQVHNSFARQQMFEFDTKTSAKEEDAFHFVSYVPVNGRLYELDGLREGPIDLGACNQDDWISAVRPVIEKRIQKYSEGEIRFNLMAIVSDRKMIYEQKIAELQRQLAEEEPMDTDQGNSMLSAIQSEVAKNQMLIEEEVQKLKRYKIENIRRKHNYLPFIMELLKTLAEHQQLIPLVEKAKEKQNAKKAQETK
Method in brief: as §1

USP10 = USP10 (UniProt Q14694)
Chain of USP10 (Q14694 whole entry): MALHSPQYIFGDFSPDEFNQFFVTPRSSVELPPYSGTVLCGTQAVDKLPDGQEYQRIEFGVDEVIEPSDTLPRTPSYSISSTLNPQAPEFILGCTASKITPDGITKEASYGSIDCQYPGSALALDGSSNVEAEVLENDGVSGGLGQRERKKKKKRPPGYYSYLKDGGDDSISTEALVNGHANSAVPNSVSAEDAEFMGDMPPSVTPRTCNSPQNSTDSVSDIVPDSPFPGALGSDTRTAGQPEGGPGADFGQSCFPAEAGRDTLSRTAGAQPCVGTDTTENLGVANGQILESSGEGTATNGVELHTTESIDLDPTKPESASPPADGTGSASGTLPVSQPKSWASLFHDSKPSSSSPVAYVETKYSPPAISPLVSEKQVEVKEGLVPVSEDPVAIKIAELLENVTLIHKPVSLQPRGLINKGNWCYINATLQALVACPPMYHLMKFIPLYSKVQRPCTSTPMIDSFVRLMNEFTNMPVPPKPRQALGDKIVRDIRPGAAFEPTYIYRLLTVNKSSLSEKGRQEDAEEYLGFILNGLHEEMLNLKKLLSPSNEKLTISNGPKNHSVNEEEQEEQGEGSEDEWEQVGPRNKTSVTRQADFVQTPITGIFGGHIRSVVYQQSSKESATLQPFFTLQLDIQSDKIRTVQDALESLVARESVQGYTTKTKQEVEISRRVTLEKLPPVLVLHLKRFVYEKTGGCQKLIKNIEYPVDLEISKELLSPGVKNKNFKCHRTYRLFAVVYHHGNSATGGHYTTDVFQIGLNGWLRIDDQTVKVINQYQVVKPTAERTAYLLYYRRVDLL
Method in brief: as §1

USP15 = target: T6, USP15 (UniProt Q9Y4E8)
T6 sequence (whole entry): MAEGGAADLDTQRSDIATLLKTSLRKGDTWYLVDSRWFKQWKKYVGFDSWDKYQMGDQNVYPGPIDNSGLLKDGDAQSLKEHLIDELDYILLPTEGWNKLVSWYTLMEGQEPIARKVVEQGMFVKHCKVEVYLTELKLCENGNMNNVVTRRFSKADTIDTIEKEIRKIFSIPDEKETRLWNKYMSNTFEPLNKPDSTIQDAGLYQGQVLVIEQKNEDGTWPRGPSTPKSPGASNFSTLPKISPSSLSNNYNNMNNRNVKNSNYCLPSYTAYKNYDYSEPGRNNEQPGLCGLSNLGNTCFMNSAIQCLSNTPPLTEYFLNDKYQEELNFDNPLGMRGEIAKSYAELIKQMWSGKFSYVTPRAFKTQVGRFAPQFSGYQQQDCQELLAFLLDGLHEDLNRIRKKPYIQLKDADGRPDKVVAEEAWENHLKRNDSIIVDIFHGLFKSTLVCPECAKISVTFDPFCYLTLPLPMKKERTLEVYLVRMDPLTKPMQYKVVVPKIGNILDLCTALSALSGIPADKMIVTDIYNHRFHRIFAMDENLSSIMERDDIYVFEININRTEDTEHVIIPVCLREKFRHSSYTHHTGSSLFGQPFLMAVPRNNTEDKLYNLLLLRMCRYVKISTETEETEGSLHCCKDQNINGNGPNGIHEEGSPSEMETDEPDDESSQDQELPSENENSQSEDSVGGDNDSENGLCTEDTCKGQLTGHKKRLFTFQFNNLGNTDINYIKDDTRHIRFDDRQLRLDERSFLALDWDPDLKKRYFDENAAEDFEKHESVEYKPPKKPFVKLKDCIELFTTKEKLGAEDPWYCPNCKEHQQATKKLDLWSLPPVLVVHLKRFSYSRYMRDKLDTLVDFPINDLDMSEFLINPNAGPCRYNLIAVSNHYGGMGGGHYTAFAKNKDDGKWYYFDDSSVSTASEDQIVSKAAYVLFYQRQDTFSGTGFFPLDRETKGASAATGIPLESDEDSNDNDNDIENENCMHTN
Method in brief: as §1

USP16 = USP16 (UniProt Q9Y5T5)
Chain of USP16 (Q9Y5T5 whole entry, looked up): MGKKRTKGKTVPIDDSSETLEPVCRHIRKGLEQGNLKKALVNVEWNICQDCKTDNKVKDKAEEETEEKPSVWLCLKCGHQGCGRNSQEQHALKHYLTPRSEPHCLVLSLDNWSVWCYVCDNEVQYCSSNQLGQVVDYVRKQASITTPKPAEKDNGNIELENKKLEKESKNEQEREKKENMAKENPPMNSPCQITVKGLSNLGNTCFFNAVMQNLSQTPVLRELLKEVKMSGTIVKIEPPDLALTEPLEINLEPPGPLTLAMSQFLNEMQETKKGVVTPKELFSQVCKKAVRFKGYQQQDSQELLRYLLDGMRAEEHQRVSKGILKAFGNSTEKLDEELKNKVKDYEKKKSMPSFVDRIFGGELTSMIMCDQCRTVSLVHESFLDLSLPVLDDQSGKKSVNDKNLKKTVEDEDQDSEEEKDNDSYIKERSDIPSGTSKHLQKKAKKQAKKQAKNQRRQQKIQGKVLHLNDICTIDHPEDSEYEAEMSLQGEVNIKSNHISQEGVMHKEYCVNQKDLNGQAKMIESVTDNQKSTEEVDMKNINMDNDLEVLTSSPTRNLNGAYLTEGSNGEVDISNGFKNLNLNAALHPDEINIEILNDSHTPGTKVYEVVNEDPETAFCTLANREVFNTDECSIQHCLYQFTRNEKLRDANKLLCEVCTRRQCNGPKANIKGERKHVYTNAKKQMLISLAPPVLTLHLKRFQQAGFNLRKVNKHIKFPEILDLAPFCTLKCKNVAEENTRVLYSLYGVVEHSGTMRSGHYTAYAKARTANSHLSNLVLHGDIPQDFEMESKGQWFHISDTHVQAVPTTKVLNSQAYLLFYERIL
Method in brief: as §1

Measured: log2 ratio of Biotin-Ahx-Ub-VS probe labelling

O=C(CCl)N1CCOCCC1c1ccccc1 (stereo not given)
active: UCHL1 -1.93
inactive: OTUD6B -0.163 | OTUD7B -0.354 | PRPF8 -0.148 | PSMD7 0.00247 | UCHL3 0.325 | UCHL5 -0.0371 | USP10 -0.182 | USP15 0.0371 | USP16 -0.424
